Compound activity: PubChem BioAssay, Johns Hopkins Ion Channel Center
KCNQ2 block: KCNQ2 (rat) channel inhibition | O88943 | CHO-K1 KCNQ2, FluxOR thallium flux, 20 min; active compounds read low | B-score at 10 µM | 310,000 tested, 1.1% active | AID 2156;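 active means fluorescence ratio B-score at most minus 3 library SDs, with starting brightness B-score within 2 library SDs, cut at about -5.5 in these data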
Target sequence (O88943 whole entry, looked up): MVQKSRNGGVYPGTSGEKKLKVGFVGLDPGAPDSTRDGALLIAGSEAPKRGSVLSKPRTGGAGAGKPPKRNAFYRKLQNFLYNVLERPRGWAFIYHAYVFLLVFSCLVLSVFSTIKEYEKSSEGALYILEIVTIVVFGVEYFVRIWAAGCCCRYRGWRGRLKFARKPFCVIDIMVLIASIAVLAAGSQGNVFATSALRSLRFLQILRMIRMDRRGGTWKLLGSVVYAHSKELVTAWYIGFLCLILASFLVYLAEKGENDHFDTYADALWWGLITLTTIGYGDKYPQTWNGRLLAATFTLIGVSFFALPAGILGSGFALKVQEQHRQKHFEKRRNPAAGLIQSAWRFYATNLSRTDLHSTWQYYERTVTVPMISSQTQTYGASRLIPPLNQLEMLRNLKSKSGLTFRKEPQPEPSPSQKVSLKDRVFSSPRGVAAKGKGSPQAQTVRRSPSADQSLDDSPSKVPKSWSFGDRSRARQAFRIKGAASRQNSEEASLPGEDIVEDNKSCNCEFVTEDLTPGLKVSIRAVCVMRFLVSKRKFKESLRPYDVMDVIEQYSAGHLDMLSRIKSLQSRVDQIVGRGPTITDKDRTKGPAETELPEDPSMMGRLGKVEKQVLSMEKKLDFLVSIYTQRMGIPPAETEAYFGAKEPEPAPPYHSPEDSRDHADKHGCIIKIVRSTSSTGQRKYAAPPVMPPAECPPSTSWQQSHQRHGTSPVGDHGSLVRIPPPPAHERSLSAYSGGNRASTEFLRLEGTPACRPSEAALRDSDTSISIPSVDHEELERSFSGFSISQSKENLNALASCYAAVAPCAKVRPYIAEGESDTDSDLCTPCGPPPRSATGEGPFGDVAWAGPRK
KCNQ2 enhance: enhances the rat KCNQ2 potassium channel; CHO-K1 KCNQ2, FluxOR thallium flux fluorescence; active compounds read high; 310,000 tested, 0.54% active; O88943; B-score at 10 µM;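 active means fluorescence ratio B-score at least 3 SD of library B-scores, with initial fluorescence B-score within 3 of them, cut at about 5.3 in these data; same plate scores as AID 2156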;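 further: B-score of peak minus minimum over baseline fluorescence ratio after K+ and Tl+ stimulus; positive B-score means potentiation of KCNQ2 with more thallium influx and brighter signal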
Kir21 confirm: confirmation of mouse Kir2.1 potassium channel inhibitors; shares compounds with KCNQ2 enhance; Kir2.1-expressing cells, FluxOR thallium flux fluorescence; active compounds read low; Tl flux remaining, % of negative control (active compounds read low), % at 10 µM; 2,300 tested, 41% active; AID 2032;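 active means Primary-screen hit whose thallium flux fell at least 3 control SD below untreated wells in both duplicates, with normal baseline fluorescence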;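 further: 0% = blank wells without stimulus and 100% = stimulated no-compound controls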
HEK293 ctr: counter-screen for Kir2.1 inhibitors: effect in parental HEK293 cells; shares compounds with KCNQ2 enhance; 2,300 tested, 19% active; FluxOR signal as % of negative control (100 = no effect), % at 10 µM; AID 2105; FluxOR thallium flux fluorescence; 0% = unstimulated blank wells;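 active means dye signal at least 3 control SD above or below untreated wells in both duplicates, raw fluorescence within 3, either direction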;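 further: percent is based on the flux ratio of peak minus minimum fluorescence over baseline F0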
CHO-K1 ctr: counter-screen for KCNQ2 potentiators: effect in parental CHO-K1 cells; AID 2282; shares compounds with KCNQ2 enhance; activity increase over 3SD of controls, % at 10 µM; 1,200 tested, 43% active; FluxOR thallium flux fluorescence; zero = vehicle mean+3SD, 100% = vehicle-minus-blank window;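 active means signal rise of at least 3 SD above the untreated control mean, in both duplicate wells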;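 further: counter screen of KCNQ2 potentiator hits so any rise reflects channel-independent effects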
KCNQ1 sel pot: human KCNQ1 counter-target activity of KCNQ2 potentiators | shares compounds with KCNQ2 enhance | CHO KCNQ1 stable, FluxOR thallium flux fluorescence; beyond 3SD, as % of vehicle-control signal | activation over 3SD threshold, % at 10 µM | 1,200 tested, 28% active | AID 2283;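 active means fluorescence ratio rise of at least 3 SD of vehicle wells above their mean, in both replicate wells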;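 further: 0% = vehicle mean plus 3 SD and 100% = vehicle minus unstimulated blank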
KCNQ2 pot confirm: confirmation of rat KCNQ2 potassium channel potentiators. shares compounds with KCNQ2 enhance. CHO-KCNQ2 cells, FluxOR thallium flux fluorescence. potentiation, less the hit threshold, % at 10 µM. 1,200 tested, 68% active;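 active means fluorescence ratio rising 3 SD or more over the vehicle control mean in both replicates, plus primary screen hit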;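 further: peak minus minimum thallium fluorescence divided by baseline after K/Tl stimulus; 0% = vehicle mean plus 3 SD and 100% = vehicle minus unstimulated blank difference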
Kir2-1 sel: mouse Kir2.1 off-target activity of KCNQ2 potentiators; activity over 3SD threshold, % at 10 µM; shares compounds with KCNQ2 enhance; HEK293 Kir2.1, FluxOR thallium flux fluorescence; 1,200 tested, 2% active; AID 2345;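 active means fluorescence ratio rise of at least 3 SD above the vehicle-control mean, seen in both replicates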;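 further: 0% = vehicle mean plus 3 SD and 100% = vehicle minus no-stimulus blank window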
KCNQ2 W236L MoA: rat KCNQ2 W236L mutant potentiation by KCNQ2 potentiators | current increase over 3SD of negative controls (%), active compounds read high, % at 25 µM | 940 tested, 10% active | shares compounds with KCNQ2 enhance | CHO KCNQ2-W236L, automated patch clamp current;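 active means current increase at least 3 SD of the untreated controls above them in both duplicate recordings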
The depositor's hits bear a star; i = inactive; . = not tested or not shown; ! = not confirmed by another sample. Only some compounds are listed: those with a hit (about 1.6% of all), similar ones and a draw of the others.

SMILES	KCNQ2 block	KCNQ2 enhance	Kir21 confirm	HEK293 ctr	others
S=C(NCc1ccc2c(c1)OCO2)NC1CCN(Cc2ccccc2)CC1	i	1	40%*	126%*
C[C@H](NC(=O)C1CCN(S(=O)(=O)c2ccccc2)CC1)C(=O)NCc1ccc(Cl)cc1Cl	i	0.34	.	.
Cc1cc(C)c2c(=O)n(CC(=O)NCCCN3CCOCC3)sc2n1	i	2.7	.	.
O=C(Nc1ncc([N+](=O)[O-])s1)c1cccs1	i	7.7*!	i	i	CHO-K1 ctr=3.5*;KCNQ1 sel pot=-14;KCNQ2 pot confirm=-19;Kir2-1 sel=-32
Cc1ccc(CNc2ncc(-c3ccc4c(c3)OCO4)n2C)cc1	-6*	-6	22%*	i
COc1cc(/C=C2/SC(=S)N(CC(=O)O)C2=O)ccc1OCC(=O)Nc1ccc(C)c(C)c1	i	.	i	i
CCc1ccc(NC(=O)CSCCO)cc1	i	0.6	.	.
CC(Sc1nnc(-c2cccnc2)n1C)C(=O)N1CCOCC1 (stereo not given)	i	.	.	.
CCN(C(=O)COC(=O)c1nc(Cl)ccc1Cl)C1CCS(=O)(=O)C1 (stereo not given)	i	.	.	.
Cc1cc(C)c(C)c(S(=O)(=O)NCC(=O)Nc2ccccc2F)c1C	i	.	66%*	i
O=C1NC(=S)S/C1=C\c1cc2ccccc2nc1N1CCCCC1	i	5.5*	i	i	CHO-K1 ctr=23*;KCNQ1 sel pot=-17;KCNQ2 pot confirm=21*;Kir2-1 sel=-21;KCNQ2 W236L MoA=i
CS(=O)(=O)c1ccccc1-c1nnc(NC(=O)c2cccc(N3C(=O)CCC3=O)c2)o1	i	0.16	.	.
Cc1cc(C)c(C#N)c(SCC(=O)CC(=O)OC(C)C)n1	i	.	.	.
COc1ccccc1OCC(=O)N/N=C/c1cccc2cccnc12	i	0.03	.	.
COc1cccc(C(=O)N2CCC(CCC(=O)Nc3cccc(C)c3)CC2)c1	i	0.55	.	.
COCCNC(=O)c1cccc(OC2CCN(C(C)COc3ccccc3)CC2)c1 (stereo not given)	i	1	.	.
O=C(O)c1nn2cc(CCO)cnc2c1Cl	i	.	.	.
CC(=O)N1c2ccc(S(=O)(=O)N3CCC(C(=O)NC(C)c4ccccc4)CC3)cc2CC1C (stereo not given)	i	1.6	.	.
COC(=O)C1=C(C)N(Cc2ccccc2)C(=O)N[C@H]1c1ccccc1	i	.	.	.
COc1cc(C)c(S(=O)(=O)NOCc2ccccc2)c(C)c1C	i	.	i	i
CCOc1ccc2c(c1)S/C(=C\c1cccs1)C(=O)N2	i	.	.	.
NS(=O)(=O)c1ccc(CNC(=S)NC2CC2)cc1	i	0.03	.	.
CC(C)(CO)NC(=O)Nc1ccc(Cl)c(Cl)c1	i	0.02	.	.
OCCCCNCc1ccc(OCc2ccc(Cl)cc2Cl)cc1	i	.	33%*	i
CC(NC(=O)NC1CCCCC1)c1ccc2c(c1)OCO2 (stereo not given)	i	21*	i	i	CHO-K1 ctr=12*;KCNQ1 sel pot=-24;KCNQ2 pot confirm=62*;Kir2-1 sel=-34;KCNQ2 W236L MoA=i
SMILES	KCNQ2 block	KCNQ2 enhance	Kir21 confirm	HEK293 ctr	others
O=C(COc1ccc(Br)cc1Cl)NC1CCN(Cc2ccccc2)CC1	i	.	21%*	i
N=c1c2c(-c3ccccc3)c(-c3ccccc3)n(Cc3ccco3)c2ncn1CCCn1ccnc1	i	.	32%*	64%*
COc1ccc(N2C(=O)/C(=C\c3ccco3)N=C2SCC(=O)N(C(C)C)C(C)C)cc1Cl	i	.	.	.
CC(C(=O)Nc1ccccc1)C(=O)Nc1ccccc1	i	0.59	.	.
COCCN=C1N[C@@H](c2ccc(Br)cc2)C(C(=O)OC)=C(C)N1Cc1ccccc1	i	.	32%*	74%*
Cc1cc(C(F)(F)F)nc(SCC(=O)NC2CC3CCC2C3)n1 (stereo not given)	i	6*	.	.	CHO-K1 ctr=-13;KCNQ1 sel pot=-11;KCNQ2 pot confirm=43*;Kir2-1 sel=-54;KCNQ2 W236L MoA=i
COc1ccc(CNCc2cc3c(cc2[N+](=O)[O-])OCO3)cc1	i	1.4	.	.
COc1ccc(C(C(=O)NC(C)(C)C)N(C(=O)CCC(=O)Nc2cc(C)on2)c2c(C)cccc2C)cc1 (stereo not given)	i	.	.	.
Cc1ccc(N(C(=O)Nc2ccccc2)C2=NCCC2)cc1	i	.	.	.
CC(C)(C)c1ccc(OCC(=O)Nc2ccncc2)c(Br)c1	i	5.6*	i	i	CHO-K1 ctr=-20;KCNQ1 sel pot=-11;KCNQ2 pot confirm=-2;Kir2-1 sel=-28;KCNQ2 W236L MoA=i
CS(=O)(=O)N(CC(=O)N1CCN(Cc2ccccc2)CC1)c1cccc([N+](=O)[O-])c1	i	.	.	.
CCCCCC(=O)Cc1cc(O)cc2c1C(=O)Oc1cc(O)c(C(=O)O)c(CCCCC)c1O2	i	7.5*	i	i	CHO-K1 ctr=-8;KCNQ1 sel pot=43*;KCNQ2 pot confirm=8.8*;Kir2-1 sel=-21;KCNQ2 W236L MoA=i
COc1ccc(O[C@H]2C=C[C@@H](c3ccccc3)O[C@@H]2COC(=O)CC/C(C)=N/OC[C@@H](O)COCc2ccco2)cc1	i	.	.	.
COc1ccccc1C1(CCNC(C)c2cccs2)CCOC(C(C)C)C1 (stereo not given)	i	0.28	40%*	72%*
O=C(Nc1nc(-c2ccccc2)c(-c2ccccc2)o1)c1ccc(F)cc1	i	4.2	i	150%*
O=C(O)C1C2CCC(O2)C1C(=O)Nc1cccc(Cl)c1 (stereo not given)	i	.	.	.
Cn1c(CCC(=O)Nc2cc(S(C)(=O)=O)ccc2Cl)nc2cc(S(=O)(=O)N3CCOCC3)ccc21	i	.	.	.
Cc1cccc(N/C(=N/S(=O)(=O)c2ccccc2)c2ccccc2)n1	i	0.71	.	.
CN1CCc2c(sc(/N=C/c3cc(C(C)(C)C)ccc3O)c2C#N)C1	i	11*	i	i	CHO-K1 ctr=-8;KCNQ1 sel pot=-17;KCNQ2 pot confirm=-15;Kir2-1 sel=-34
OC(COc1ccc2cc(Br)ccc2c1)CN1CCCC1 (stereo not given)	i	.	38%*	i
Cc1cc(S(=O)(=O)N2CCCC(C(=O)Nc3ccc(C(=O)O)cc3)C2)ccc1Cl (stereo not given)	i	.	.	.
COc1ccc(C(=O)NCCc2nnc3ccc(SCC(=O)Nc4cc(C)on4)nn23)cc1	i	1.9	.	.
COC(=O)[C@H](CCSC)NS(=O)(=O)c1ccccc1Br	i	1.1	.	.
Cc1nc2ccccc2c(=O)n1/N=C/C=C/c1ccccc1	i	.	.	.
